Test results published in PubChem BioAssay.
Several values for one entry are separate records, joined by “and”; a condition that tells them apart may be missing. Equal values may be shown once. A structure can be active in one record and inactive in another. Activity calls are given as the source filed them.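 How the source made its calls, unless noted: active means normalized viability below 100% at a tested concentration; inactive means the rest.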

Key:
[1] = stimulators of nuclear beta-catenin in C2C12, primary screen, imaging, WNT3A-conditioned medium, mouse C2C12, NPC library (AID 1117326; in the data active means nuclear beta-catenin stimulation mostly above about 4.2%, no sharp cut-off; inactive means mostly below about 10%); conditions: stronger effect = higher value
[2] = stimulators of insulin release from INS-1E, primary screen, cell-based, 5 mM glucose, NPC library (AID 1117329;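 active means compound raises insulin release from rat beta cells at 5 mM glucose, no numeric limit stated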); conditions: rat INS-1E insulin secretion, at 10 µM, stronger effect = higher value
[3] = growth inhibition of GSK3B-pretreated HCT116 cells – cell-based, CellTiter-Glo, 0.2 to 20 µM (AID 1117336;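 active means compounds lowering colon cancer cell viability after pretreatment blocking the GSK3B kinase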); conditions: HCT116 viability after GSK3B inhibitor, at 20 µM, stronger effect = higher value
[4] = inhibition of endothelial tube formation, primary screen, imaging, VEGF stimulated, CD31 staining, tube area, NPC library (AID 1117340;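 active means compound that reduces growth-factor-driven endothelial tube area in a mixed cell culture, no cutoff stated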); conditions: VEGF-stimulated ADSC/ECFC co-culture, at 10 µM, stronger effect = higher value
[5] = glucagon-like peptide 1 release enhancers, primary assay, NCI-H716 cell line, NPC library (AID 1117341;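 active means compound raises GLP1 secretion from the human gut endocrine cells, with no numeric limit stated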); conditions: NCI-H716 cells, at 10 µM, stronger effect = higher value
[6] = HCT116 colon cancer cell growth inhibition, primary screen, CellTiter-Glo luminescence, NPC library (AID 1117342;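 active means compounds that lower survival of HCT116 colon cancer cells in the luminescence readout, no numeric limit stated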); conditions: at 20 µM (top of the series)
[7] = CellTiter-Glo luminescent readout of SW480 viability loss, NPC library primary (AID 1117343;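 active means compounds that lower viability of the colon cancer cells in the luminescence readout, with no numeric limit stated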); conditions: CellTiter-Glo luminescence; at 20 µM (top of the series)
[8] = decreased DLD-1 cellular survival, CellTiter-Glo luminescent readout, NPC compound collection, primary HTS (AID 1117346;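 active means compounds that lower survival of DLD-1 colon cancer cells in the luminescence readout, no cutoff given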); conditions: DLD-1 viability, CellTiter-Glo luminescence; at 20 µM (top of the series)
[9] = target: 6-phosphogluconate dehydrogenase, decarboxylating (Homo sapiens) (UniProt P52209); assay: 6PGD enzyme inhibitors, primary screen, biochemical, human, recombinant enzyme, NADPH absorbance (AID 1159550;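 active means at least 20% inhibition of 6-phosphogluconate dehydrogenase activity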); conditions: recombinant 6PGD, NADPH absorbance 341 nm; at 10 µM; stronger effect = higher value
Chain of 6-phosphogluconate dehydrogenase, decarboxylating (Homo sapiens) (P52209 whole entry, looked up): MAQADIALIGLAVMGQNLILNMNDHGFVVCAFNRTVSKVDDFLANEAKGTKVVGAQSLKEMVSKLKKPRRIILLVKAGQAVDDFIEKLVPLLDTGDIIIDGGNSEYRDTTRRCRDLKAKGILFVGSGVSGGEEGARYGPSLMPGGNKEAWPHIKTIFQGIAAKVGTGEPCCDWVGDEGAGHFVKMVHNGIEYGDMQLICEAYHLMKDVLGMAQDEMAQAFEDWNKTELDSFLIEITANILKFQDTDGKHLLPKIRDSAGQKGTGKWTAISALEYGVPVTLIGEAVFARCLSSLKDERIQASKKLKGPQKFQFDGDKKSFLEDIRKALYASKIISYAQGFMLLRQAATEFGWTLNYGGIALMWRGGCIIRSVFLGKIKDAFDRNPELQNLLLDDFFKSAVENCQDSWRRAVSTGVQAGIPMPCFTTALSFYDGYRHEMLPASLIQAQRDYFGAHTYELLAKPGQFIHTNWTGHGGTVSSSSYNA

[10] = differential killing of epithelial or mesenchymal cells, primary screen, imaging, PC-3E GFP, TEM4-18 mCherry, co-culture (AID 1345086;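 active means compounds killing one labelled cell type while sparing the other, by normalised counts and ratio limits, not self-fluorescent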;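 on all read-outs here: cells exposed to compound for 72 h before imaging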;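 on red/green cell ratio (normalised): normalised mesenchymal count divided by normalised epithelial count so high means epithelial killing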); conditions: imaging cell counts, at 1 µM; for red/green cell ratio (normalised): actives lie on both sides, counts scaled to control wells, 1 = unselective
[11] = ovarian cancer cell viability with rucaparib, profiling panel, oncology-focused library, rucaparib conditional (AID 1508598); conditions: patient-derived ovarian cancer cells, CellTiter-Glo viability, 144 h, stronger effect = lower value
F380Y = assay: modulators of BK channel variants, profiling panel, selectivity assay, cell-based, U2OS BacMam, thallium flux, beta subunits (AID 1259406;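 active means thallium flux through the channel raised or lowered by more than 3 SD from vehicle-only wells, actives on both sides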;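 further: initial slope of Thallos dye fluorescence rise after thallium is added; log ratio against the mean of 0.3% DMSO vehicle wells on the same plate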); conditions: at 30 µM
F380Y/beta1 = assay: as above; conditions: at 30 µM
F380Y/beta2Delta = assay: as above; conditions: at 30 µM
F380Y/beta4 = assay: as above; conditions: at 30 µM
[12] = target: Calcium-activated potassium channel subunit alpha-1 (Homo sapiens) + Leucine-rich repeat-containing protein 26 (Homo sapiens) (UniProt Q12791+Q2I0M4); assay: as above; conditions: F380Y/Slo1WT/gamma1, at 30 µM
Chain of Calcium-activated potassium channel subunit alpha-1 (Homo sapiens) + Leucine-rich repeat-containing protein 26 (Homo sapiens) (Q2I0M4 whole entry, looked up, one chain of several): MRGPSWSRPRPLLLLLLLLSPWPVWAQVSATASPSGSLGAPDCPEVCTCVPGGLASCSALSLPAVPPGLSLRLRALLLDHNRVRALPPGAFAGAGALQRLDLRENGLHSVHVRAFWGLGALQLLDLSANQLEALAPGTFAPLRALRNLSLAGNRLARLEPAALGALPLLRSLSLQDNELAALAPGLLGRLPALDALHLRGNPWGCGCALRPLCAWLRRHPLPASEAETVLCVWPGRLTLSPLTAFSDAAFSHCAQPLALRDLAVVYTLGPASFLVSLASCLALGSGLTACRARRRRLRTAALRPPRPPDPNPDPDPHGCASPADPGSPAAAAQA

R275C = assay: as above; conditions: at 30 µM
R275C/beta1 = assay: as above; conditions: at 30 µM
[13] = survival rescue of mitochondrial mutant cells in low glucose, primary screen, MELAS cybrids, Rieske KO mouse fibroblasts, CellTiter-Glo (AID 1508586;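 active means mean z-score across replicates of 1.96 or higher in either the MELAS or the Rieske mutant cell line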;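 further: z relative to plate mean and SD of compound and empty wells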)
[14] = measured here: epithelial PC-3E GFP cell survival
[15] = measured here: mesenchymal TEM4-18 mCherry cell survival
[16] = MELAS cybrid survival, CellTiter-Glo 48 h, stronger effect = higher value
[17] = Rieske KO mouse fibroblast survival, CellTiter-Glo 72 h

O=C1c2c(O)ccc(O)c2C(=O)c2c(NCCNCCO)ccc(NCCNCCO)c21
14.4%: nuclear beta-catenin stimulation ([1]; stimulation, at 2 µM)
109% (inactive) and 96.8% (active): viability ([11]; at 0.00122 µM, OCI-P5x cells, without rucaparib)
active: nuclear beta-catenin stimulation ([1]; at 10 µM) 79.6% | viability decrease [3] 102% | tube area decrease [4] 109% | inhibition of viability [6] 101% | viability decrease (inhibition) [7] 102% | viability decrease (inhibition) [8] 96.1% | viability ([11]; at 0.000305 µM, OCI-P5x cells, with rucaparib 20 µM, 100% = cells with rucaparib alone) 85.2% and 88.1% | viability ([11]; at 0.00122 µM, OCI-P5x cells, with rucaparib 20 µM, 100% = cells with rucaparib alone) 98.9% and 93.9% | viability ([11]; at 0.00488 µM, OCI-P5x cells, with rucaparib 20 µM, 100% = cells with rucaparib alone) 97.7% and 84.3% | viability ([11]; at 0.0195 µM, OCI-C5x cells, with rucaparib 10 µM, 100% = cells with rucaparib alone) 83.6% and 77% | viability ([11]; at 0.0195 µM, OCI-C5x cells, without rucaparib) 87.9% and 74.9% | viability ([11]; at 0.0195 µM, OCI-P5x cells, with rucaparib 20 µM, 100% = cells with rucaparib alone) 86.2% and 68.2% | viability ([11]; at 0.0195 µM, OCI-P5x cells, without rucaparib) 74.8% and 44.3% | viability ([11]; at 0.0781 µM, OCI-C5x cells, with rucaparib 10 µM, 100% = cells with rucaparib alone) 89.4% and 82.8% | viability ([11]; at 0.0781 µM, OCI-C5x cells, without rucaparib) 78.8% and 86.1% | viability ([11]; at 0.0781 µM, OCI-P5x cells, with rucaparib 20 µM, 100% = cells with rucaparib alone) 52.6% and 49.6% | viability ([11]; at 0.0781 µM, OCI-P5x cells, without rucaparib) 27.2% and 21.5% | viability ([11]; at 0.313 µM, OCI-C5x cells, with rucaparib 10 µM, 100% = cells with rucaparib alone) 76.1% and 60.1% | viability ([11]; at 0.313 µM, OCI-C5x cells, without rucaparib) 57% and 56.6% | viability ([11]; at 0.313 µM, OCI-P5x cells, with rucaparib 20 µM, 100% = cells with rucaparib alone) 25.3% and 26% | viability ([11]; at 0.313 µM, OCI-P5x cells, without rucaparib) 12.4% and 12.3% | viability ([11]; at 1.25 µM, OCI-C5x cells, with rucaparib 10 µM, 100% = cells with rucaparib alone) 13.3% and 11.4% | viability ([11]; at 1.25 µM, OCI-C5x cells, without rucaparib) 15% and 15.4% | viability ([11]; at 1.25 µM, OCI-P5x cells, with rucaparib 20 µM, 100% = cells with rucaparib alone) 7.5% and 9.35% | viability ([11]; at 1.25 µM, OCI-P5x cells, without rucaparib) 6.58% and 5.99% | viability ([11]; at 5 µM, OCI-C5x cells, with rucaparib 10 µM, 100% = cells with rucaparib alone) 3.19% and 2.94% | viability ([11]; at 5 µM, OCI-C5x cells, without rucaparib) 2.31% and 2.92% | viability ([11]; at 5 µM, OCI-P5x cells, with rucaparib 20 µM, 100% = cells with rucaparib alone) 6.35% and 8.96% | viability ([11]; at 5 µM, OCI-P5x cells, without rucaparib) 6.78% and 6.39%
107% (inactive) and 84.4% (active): viability ([11]; at 0.00488 µM, OCI-P5x cells, without rucaparib)
100% (inactive) and 94.2% (active): viability ([11]; at 0.000305 µM, OCI-P5x cells, without rucaparib)
inactive: insulin secretion stimulation [2] 3.9% | GLP1 secretion stimulation [5] -17.3% | inhibition [9] 13% | red/green cell ratio (normalised) [10] 0.57 | viability ([11]; at 0.000305 µM, OCI-C5x cells, with rucaparib 10 µM, 100% = cells with rucaparib alone) 111% and 109% | viability ([11]; at 0.000305 µM, OCI-C5x cells, without rucaparib) 114% and 118% | viability ([11]; at 0.00122 µM, OCI-C5x cells, with rucaparib 10 µM, 100% = cells with rucaparib alone) 114% and 109% | viability ([11]; at 0.00122 µM, OCI-C5x cells, without rucaparib) 117% and 115% | viability ([11]; at 0.00488 µM, OCI-C5x cells, without rucaparib) 113% and 104% | log fold change Tl+ flux (F380Y) -0.0248 | log fold change Tl+ flux (F380Y/beta1) -0.0573 | log fold change Tl+ flux (F380Y/beta2Delta) 0.00615 | log fold change Tl+ flux (F380Y/beta4) -0.0582 | log fold change Tl+ flux [12] -0.0507 | log fold change Tl+ flux (R275C) -0.0256 | log fold change Tl+ flux (R275C/beta1) -0.052
0.12: normalised cell number [10, 15]
0.2: normalised cell number [10, 14]
104% (inactive) and 93.6% (active): viability ([11]; at 0.00488 µM, OCI-C5x cells, with rucaparib 10 µM, 100% = cells with rucaparib alone)

NS(=O)(=O)c1cc2c(cc1Cl)NCNS2(=O)=O
0.408 and -0.255: z-score [13, 17]
1.11: normalised cell number [10, 15]
1.24: normalised cell number [10, 14]
inactive: nuclear beta-catenin stimulation ([1]; at 10 µM) 0.4% | insulin secretion stimulation [2] -1.9% | viability decrease [3] -1.55% | tube area decrease [4] -9% | GLP1 secretion stimulation [5] -0.3% | inhibition of viability [6] 0.1% | viability decrease (inhibition) [7] 5.4% | viability decrease (inhibition) [8] -1% | inhibition [9] -1.9% | red/green cell ratio (normalised) [10] 0.89 | z-score [13, 16] -0.267 and -0.584 | log fold change Tl+ flux (F380Y) -0.0347 | log fold change Tl+ flux (F380Y/beta1) -0.00418 | log fold change Tl+ flux (F380Y/beta2Delta) -0.0515 | log fold change Tl+ flux (F380Y/beta4) -0.0186 | log fold change Tl+ flux [12] -0.0022 | log fold change Tl+ flux (R275C) -0.00411 | log fold change Tl+ flux (R275C/beta1) 0.0065
0.8%: nuclear beta-catenin stimulation ([1]; stimulation, at 2 µM)

COCCOC(=O)C1=C(C)NC(C)=C(C(=O)OC(C)C)C1c1cccc([N+](=O)[O-])c1 (stereo unspecified)
-0.137 and 1.51 and 1.35: z-score [13, 17]
active: inhibition of viability [6] 77.9% | viability decrease (inhibition) [7] 55.7% | log fold change Tl+ flux (F380Y/beta2Delta) -0.122 | log fold change Tl+ flux (F380Y/beta4) -0.126
1.17: normalised cell number [10, 15]
inactive: nuclear beta-catenin stimulation ([1]; at 10 µM) -0.6% | insulin secretion stimulation [2] -0.5% | viability decrease [3] 46.2% | tube area decrease [4] -1.2% | GLP1 secretion stimulation [5] -0.1% | viability decrease (inhibition) [8] 27.1% | inhibition [9] 2.88% | red/green cell ratio (normalised) [10] 1.09 | z-score [13, 16] -0.249 and 1.31 and 0.763 | log fold change Tl+ flux (F380Y) -0.0169 | log fold change Tl+ flux (F380Y/beta1) 0.0464 | log fold change Tl+ flux [12] 0.0377 | log fold change Tl+ flux (R275C) -0.000869 | log fold change Tl+ flux (R275C/beta1) -0.0169
1.07: normalised cell number [10, 14]
1.2%: nuclear beta-catenin stimulation ([1]; stimulation, at 2 µM)
